These entries were drawn from the full list.
aSyn 5UTR act = Activators via SNCA 5'UTR binding, MLPCN; 300,000 compounds, 7.1% hits; alpha-synuclein 5'UTR reporter, activators screen; AID 1814, 2009; activity score, % (tested at 7.5 µM), hits read low; in the data active = activity score below about -60%
Of the large screens only hits and unclear results are named; the others gave an inactive call.

O=C1CS/C(=N/N=C/c2ccccc2)N1Cc1ccco1	aSyn 5UTR act -81.3
Oc1c(C=Nc2ccc(Cl)cn2)sc2ccccc12	aSyn 5UTR act -180
Cc1ccc(-n2nnc(-c3cc4ccccc4nc3Cl)n2)cc1	aSyn 5UTR act -148
O=C(CSc1ncccn1)NCc1cccc(Cl)c1	aSyn 5UTR act -65.2
CC(C)c1ccc(/C=N/N2CCCCC2)cc1	aSyn 5UTR act -143
Nc1nc(N)nc(-c2ccc(Cl)cc2)n1	aSyn 5UTR act -112
O=C(Nc1cccc(Cl)c1)Nc1cccc(Cl)c1	aSyn 5UTR act -136.9
CN1CCN(c2nc(-c3cc4ccccc4o3)cs2)CC1	aSyn 5UTR act -142
COc1ccc(NC(=O)c2coc3ccccc23)cc1OC	aSyn 5UTR act -122
c1ccc(Cc2cc(-c3ccccc3)on2)cc1	aSyn 5UTR act -130
Cc1ccc(C(=O)Nc2ccc(OCc3ccccc3)cc2)s1	aSyn 5UTR act -107
CCn1c(C)cc(/C=C2/SC(=S)NC2=O)c1C	aSyn 5UTR act -67.1
CCN(CC)c1ccc(/C=N/n2c(-c3ccccc3Br)n[nH]c2=S)cc1	none
CC(C)CSc1nnc2c3ccccc3n(C)c2n1	aSyn 5UTR act -75.2
c1ccc2[nH]c(SCc3cn4cccnc4n3)nc2c1	aSyn 5UTR act -63
Fc1ccc(NC(=S)Nc2ccc3nccnc3c2)cc1	aSyn 5UTR act -90.5
Cc1ccc(-c2nnn(CCC(=O)NC(C)(C)C)n2)cc1	aSyn 5UTR act -80.2
CCCn1nnc(NC(=O)c2ccc3ccccc3c2)n1	aSyn 5UTR act -185
Cc1cccc(NC2=C(NC(=O)c3ccccc3)C(=O)c3ccccc3C2=O)c1	aSyn 5UTR act -102
COc1ccc(C(=O)Nc2cc(-c3ccc(C)cc3)no2)cc1	aSyn 5UTR act -65
CC(C)c1ccc(/C=N/NC(=O)c2c(Cl)cnn2C)cc1	aSyn 5UTR act -142
CCN(CC)S(=O)(=O)c1ccc(N/N=C/c2cc(OC)ccc2O)nc1	none
O=C(COC(=O)C1CC1)c1c[nH]c2ccccc12	aSyn 5UTR act -177
O=C(N/N=C/c1ccc2c(c1)OCO2)c1ccc2c(c1)OCO2	aSyn 5UTR act -91
O=C(N/N=C/c1ccc(OC(=O)c2ccccc2Br)cc1)c1ccccn1	aSyn 5UTR act -90
O=c1[nH]c(-c2ccccn2)cc2ccccc12	aSyn 5UTR act -117.7
COC(=O)CSc1nc(-c2ccccc2)cc(-c2ccco2)c1C#N	aSyn 5UTR act -64
C(#CC1CCCC1)c1ccc2c(c1)COc1c3ccccc3nn1-2	aSyn 5UTR act -146.2
O=C1c2cccc3c(O)ccc(c23)C(=O)N1c1ccc(Cl)cc1	aSyn 5UTR act -141
Cc1cc(/C=C(\C#N)c2nc3ccccc3[nH]2)c(C)n1C	aSyn 5UTR act -224
COc1ccc(NC(=O)Nc2cccc(Cl)c2Cl)c(OC)n1	aSyn 5UTR act -71.9
Cc1ccc(Oc2nnc(-c3ccc(C)cc3)c3ccccc23)cc1	aSyn 5UTR act -93
CO/N=C/CC(=O)c1cnc(-c2ccc(Cl)cc2)s1	aSyn 5UTR act -79
O=C(Nc1ccc(Cl)cn1)c1ccc2ccccc2n1	aSyn 5UTR act -96
Cc1ccc(N=C2NC(=O)/C(=C\c3cccs3)S2)cc1C	aSyn 5UTR act -85
COCCCNC(=O)Nc1ccc(Br)cc1Cl	aSyn 5UTR act -72.2
COc1cc2[nH]c3c(=O)n4c(nc3c2cc1OC)SCCC4	aSyn 5UTR act -97
CCc1cccc(NC(=O)c2ccc3c(=O)n4c(nc3c2)CCCCC4)c1	aSyn 5UTR act -127.4
COc1cc2cccc(OC)c(=O)c2c(O)c1OC	aSyn 5UTR act -70
Cn1cccc1-c1nc2ccc(NC(=O)c3ccccc3)cc2[nH]1	aSyn 5UTR act -124.5
CNc1ncc(C(=O)c2ccc(Br)cc2)s1	aSyn 5UTR act -108
O=C(Nc1ccc(F)cc1)c1ccccc1F	aSyn 5UTR act -135
Cc1ccc(NC(=O)c2noc3c2CCc2ccccc2-3)cc1	aSyn 5UTR act -205
Fc1cccc(Cl)c1CSc1ccc(-c2cccnc2)nn1	aSyn 5UTR act -80
CCOc1ccc(S(=O)(=O)N(CC(=O)N/N=C/c2ccc(-c3ccc([N+](=O)[O-])cc3)o2)c2ccccc2)cc1	aSyn 5UTR act -72
O=C(N/N=C/c1cccc(OCc2ccccc2)c1)c1cccs1	aSyn 5UTR act -72
COc1ccc(-c2nnc3c4ccccc4c(C)nn23)cc1	aSyn 5UTR act -206.0
CCOC(=O)Cc1ccc(NC(=O)c2ccc(C(C)(C)C)cc2)cc1	none
O=c1cc(-c2cccs2)oc2ccc(Cl)cc12	aSyn 5UTR act -178
Cc1cc(C(=O)COC(=O)c2ccc(Br)o2)c(C)n1Cc1ccco1	aSyn 5UTR act -116
c1ccc(Nc2nc(-c3ccccn3)cs2)cc1	aSyn 5UTR act -145
Cc1ccc(-c2nc3cccnc3s2)cc1NS(C)(=O)=O	aSyn 5UTR act -186
O=C(Nc1ccc([N+](=O)[O-])cc1)C(=O)Nc1cccc(C(=O)O)c1	none
Cc1ccc2[nH]c(-c3ccccc3)cc(=O)c2c1	none
O=C(COc1ccc(Br)cc1Br)NC1CCCC1	aSyn 5UTR act -113
CC(C)=CC(=O)Nc1nnc(-c2cccnc2)s1	aSyn 5UTR act -67
CCCC(=O)Nc1ccc(NC(=O)c2cccc(OC)c2)nc1	aSyn 5UTR act -159.8
COC(=O)c1sc(NC(=O)c2ccco2)nc1C	aSyn 5UTR act -69.0
O=C(Nc1ccc2c(c1)nc1n2CCOC1)c1ccco1	aSyn 5UTR act -66.2
O=C(Nc1nnc(Cc2ccccc2F)s1)Nc1ccccc1F	aSyn 5UTR act -99
CCOC(=O)c1ccc(NC(=O)c2ccco2)cc1	aSyn 5UTR act -189
Cc1cc(C(=O)N/N=C/c2cc(Cl)cc([N+](=O)[O-])c2O)c2ccccc2n1	aSyn 5UTR act -63
O=C(Nc1ccc(Cl)c(Cl)c1)c1ccncc1	aSyn 5UTR act -149.0
Cc1ccc(F)cc1NC(=O)c1sc2ncn(CC(=O)N3CCN(c4ccccn4)CC3)c(=O)c2c1C	aSyn 5UTR act -89
Nc1ccc(-c2nnc(-c3ccc(N)cc3)o2)cc1	aSyn 5UTR act -106.4
COc1cccc(C(=O)CSc2nnnn2C2CCCCC2)c1	aSyn 5UTR act -74
Cc1cc(NC(=O)C2CC2)ncc1NC(=O)c1ccccn1	aSyn 5UTR act -93
COC(=O)CCC(=O)c1oc2ccc(OC)cc2c1N	aSyn 5UTR act -62.0
O=C1CCCCC1Sc1nnc(Nc2ccccc2)s1 (stereo not drawn)	aSyn 5UTR act -127
NNC(=O)c1cccc(COc2ccccc2Br)c1	aSyn 5UTR act -72
Cc1cc(C)c(C(=O)CN2C(=O)NC3(CCCCCC3)C2=O)cc1C	aSyn 5UTR act -72
COc1cccc(/C=N/Nc2c(Cl)cncc2Cl)c1O	aSyn 5UTR act -120
N#Cc1cc(C#N)c(N2CCN(c3ccccn3)CC2)nc1N	aSyn 5UTR act -204
CC1=NN(c2ccccc2)C(=O)/C1=C/c1cc2cc(C)ccc2nc1N1CCCCC1	aSyn 5UTR act -107
N#Cc1c(N2CCOCC2)nsc1-c1ccc(C(F)(F)F)cc1	aSyn 5UTR act -134
Cc1cc(C(=O)Nc2ccc(N3CCCC3)c(Cl)c2)ccc1[N+](=O)[O-]	aSyn 5UTR act -61.8
CCC(=O)Nc1ccc(Cl)c(NC(=S)NC(=O)c2cc3ccccc3o2)c1	aSyn 5UTR act -95.2

Assay outcomes (PubChem)
